Assay results: the supplement of paper PMC4022240
± gives the standard deviation.

T1: HaloTag-ATRX ADD domain (163-292)
T1 chain: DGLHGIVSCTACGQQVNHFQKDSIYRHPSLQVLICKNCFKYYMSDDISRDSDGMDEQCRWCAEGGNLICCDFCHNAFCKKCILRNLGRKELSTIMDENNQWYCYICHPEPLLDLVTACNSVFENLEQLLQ

B1: Unmod H1 variant T E N S T S A P A A K P K (peptide)
chain: TENSTSAPAAKPK
B2: Unmod H1 variant R L V T T G V L K Q T K G (peptide)
chain: RLVTTGVLKQTKG
B3: Unmod H1 variant P K K A P V K P K A K S S (peptide)
chain: PKKAPVKPKAKSS
B4: H4 53-65 E T R G V L Kme3 V F L E N V (peptide)
chain: ETRGVLKVFLENV
B5: Unmod H1 variant K A A S K A P T K K P K A (peptide)
chain: KAASKAPTKKPKA
B6: Unmod H1 variant K K S T D H P K Y S D M I (peptide)
chain: KKSTDHPKYSDMI
B7: Unmod H1 variant K K A K K P K T V K A K P (peptide)
chain: KKAKKPKTVKAKP
B8: Unmod H1 variant T K K E I K K V A T P K K (peptide)
chain: TKKEIKKVATPKK
B9: Unmod H1 variant T P K K A S K P K K A A S (peptide)
chain: TPKKASKPKKAAS
B10: Unmod H1 variant S F R L A K S D E P K K S (peptide)
chain: SFRLAKSDEPKKS
B11: Unmod H1 variant A E K N R A G S S R Q S I (peptide)
chain: AEKNRAGSSRQSI
B12: Unmod H1 variant K A K P V K A S K P K K A (peptide)
chain: KAKPVKASKPKKA
B13: Unmod H1 variant K P K A T P V K K A K K K (peptide)
chain: KPKATPVKKAKKK
B14: Unmod H1 variant A K K K L A A T P K K A K (peptide)
chain: AKKKLAATPKKAK
B15: Unmod H1 variant S D M I V A A I Q A E K N (peptide)
chain: SDMIVAAIQAEKN
B16: Unmod H1 variant S E T V P P A P A A S A A (peptide)
chain: SETVPPAPAASAA
B17: Unmod H1 variant D S Q I K L S I K R L V T (peptide)
chain: DSQIKLSIKRLVT
B18: Unmod H1 variant P K K S V A F K K T K K E (peptide)
chain: PKKSVAFKKTKKE
B19: Unmod H1 variant S H Y K V G E N A D S Q I (peptide)
chain: SHYKVGENADSQI
B20: Unmod H1 variant A K P K R A K A S K K S T (peptide)
chain: AKPKRAKASKKST

Assays:
Test in all cases: peptide microarray binding signal (635 nm), min-max normalized on array (fraction of array maximum); higher = stronger binding
[1] = biological target: T1, HaloTag-ATRX ADD domain (163-292)
Summary of the method: (§1)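 Histone 13-mer peptide–cellulose conjugates were printed in triplicate on nitrocellulose with a Cy3 tracer, then blocked overnight at 4°C. Arrays were probed for 1 h at 4°C with biotin-labelled HaloTag reader fusions (10 nM to 1 μM) plus streptavidin-Alexa Fluor 647, or with rabbit histone antibodies (1:10,000 to 1:2,000) plus anti-rabbit Alexa 647. An Axon GenePix 4000B scanned 635 nm for signal and 532 nm for misprints. Binding signal is the triplicate-spot mean intensity, min-max scaled per library.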

[2] = biological target: HaloTag-ING2 PHD (mouse Ing2 200-280)
Summary of the method: as §1

[3] = biological target: anti-H3K4me3 antibody ab8580
Summary of the method: as §1

[4] = biological target: anti-H3K9me3 antibody ab8898
Summary of the method: as §1

[5] = peptide region: Unmod H1 variant, binder concentration: 50 nM
[6] = peptide region: Unmod H1 variant, binder concentration: 500 nM
[7] = peptide region: Unmod H1 variant, binder concentration: 10 nM
[8] = peptide region: Unmod H1 variant, binder concentration: 100 nM
[9] = peptide region: Unmod H1 variant, binder concentration: 1:2,000 dilution
[10] = peptide region: Unmod H1 variant, binder concentration: 1:10,000 dilution
[11] = peptide region: H4 53-65, peptide modifications: H4K59me3, binder concentration: 1:2,000 dilution
[12] = peptide region: H4 53-65, peptide modifications: H4K59me3, binder concentration: 1:10,000 dilution

Binder | peptide microarray binding signal [1, 5] | peptide microarray binding signal [1, 6] | peptide microarray binding signal [2, 7] | peptide microarray binding signal [2, 8] | peptide microarray binding signal [3, 9] | peptide microarray binding signal [3, 10] | peptide microarray binding signal [4, 9] | peptide microarray binding signal [4, 10] | peptide microarray binding signal ([1]; peptide region: H4 53-65, peptide modifications: H4K59me3, binder concentration: 50 nM) | peptide microarray binding signal ([1]; peptide region: H4 53-65, peptide modifications: H4K59me3, binder concentration: 500 nM) | peptide microarray binding signal ([2]; peptide region: H4 53-65, peptide modifications: H4K59me3, binder concentration: 10 nM) | peptide microarray binding signal ([2]; peptide region: H4 53-65, peptide modifications: H4K59me3, binder concentration: 100 nM) | peptide microarray binding signal [3, 11] | peptide microarray binding signal [3, 12] | peptide microarray binding signal [4, 11] | peptide microarray binding signal [4, 12]
B1 | 0.0132 ± 0.00019 | 0.0173 ± 0.002 | 0.005132 ± 2.5e-05 | 0.00694 ± 0.00038 | 0.000906 ± 4.9e-05 | 0.00188 ± 3.5e-05 | 0.00136 ± 1.7e-05 | 0.0015 ± 2.5e-05 | – | – | – | – | – | – | – | –
B2 | 0.0191 ± 0.00044 | 0.035 ± 0.0031 | 0.0205 ± 0.0038 | 0.0395 ± 0.0068 | 0.00321 ± 0.00047 | 0.00348 ± 4.9e-05 | 0.00151 ± 8.2e-05 | 0.001903 ± 1.8e-05 | – | – | – | – | – | – | – | –
B3 | 0.0131 ± 0.00065 | 0.0107 ± 0.00047 | 0.00245 ± 0.0001 | 0.00496 ± 0.0015 | 0.00034 ± 2.1e-05 | 0.000685 ± 7.2e-06 | 0.000362 ± 1.9e-05 | 0.000865 ± 2.4e-05 | – | – | – | – | – | – | – | –
B4 | – | – | – | – | – | – | – | – | 0.00755 ± 0.00027 | 0.00719 ± 0.00011 | 0.0074 ± 5.7e-05 | 0.006945 ± 4.9e-05 | 0.00549 ± 0.00064 | 0.00616 ± 0.00023 | 0.017 ± 0.0023 | 0.0133 ± 0.00048
B5 | 0.0142 ± 0.00045 | 0.0141 ± 0.00028 | 0.00257 ± 0.00013 | 0.019 ± 0.0066 | 0.000963 ± 1.4e-05 | 0.001027 ± 1e-05 | 0.000257 ± 5.3e-06 | 0.000807 ± 1.5e-05 | – | – | – | – | – | – | – | –
B6 | 0.01 ± 7.3e-05 | 0.00895 ± 0.0005 | 0.00269 ± 3e-05 | 0.00418 ± 0.00013 | 0.000717 ± 7.3e-05 | 0.000856 ± 1.8e-05 | 0.000196 ± 2.1e-06 | 0.00075 ± 7.9e-06 | – | – | – | – | – | – | – | –
B7 | 0.0134 ± 0.00092 | 0.00981 ± 0.00033 | 0.00215 ± 4.5e-05 | 0.00645 ± 0.00057 | 0.000642 ± 1.6e-05 | 0.000628 ± 6.7e-06 | 0.000151 ± 1.6e-06 | 0.000634 ± 1.2e-05 | – | – | – | – | – | – | – | –
B8 | 0.0108 ± 0.00026 | 0.00952 ± 0.00026 | 0.00185 ± 3.8e-05 | 0.00482 ± 0.0004 | 0.000604 ± 3e-05 | 0.000628 ± 6.7e-06 | 0.000121 ± 1.3e-06 | 0.000519 ± 5.6e-06 | – | – | – | – | – | – | – | –
B9 | 0.0118 ± 0.00065 | 0.00967 ± 0.00036 | 0.00167 ± 1.7e-05 | 0.00489 ± 0.00044 | 0.000698 ± 3.6e-05 | 0.000571 | 0.000181 | 0.000519 ± 5.6e-06 | – | – | – | – | – | – | – | –
B10 | 0.0196 ± 0.0052 | 0.0223 ± 0.001 | 0.00448 ± 0.00019 | 0.0192 ± 0.0084 | 0.001 ± 0.00013 | 0.00154 ± 9.8e-05 | 0.000785 ± 0.00015 | 0.000923 ± 9.6e-06 | – | – | – | – | – | – | – | –
B11 | 0.0112 ± 0.00071 | 0.0179 ± 0.0034 | 0.00495 ± 0.00025 | 0.00943 ± 0.0026 | 0.000453 ± 4.1e-05 | 0.000913 ± 1.6e-05 | 0.000544 ± 1.5e-05 | 0.00219 ± 0.00045 | – | – | – | – | – | – | – | –
B12 | 0.01229 ± 0.00011 | 0.00971 ± 0.00061 | 0.00292 ± 7.4e-05 | 0.00574 ± 0.00036 | 0.00051 ± 8.6e-06 | 0.000685 ± 7.2e-06 | 0.000196 ± 2.1e-06 | 0.000692 ± 7.3e-06 | – | – | – | – | – | – | – | –
B13 | 0.0137 ± 0.0012 | 0.0124 ± 0.00028 | 0.00209 ± 5.3e-05 | 0.00319 ± 0.00028 | 0.000547 ± 2.7e-05 | 0.00126 ± 2.2e-05 | 0.0008 ± 0.00013 | 0.000634 ± 1.2e-05 | – | – | – | – | – | – | – | –
B14 | 0.01188 ± 3e-05 | 0.0112 ± 0.00064 | 0.00203 ± 2.1e-05 | 0.00397 ± 0.00028 | 0.000415 ± 8.4e-06 | 0.000799 ± 2.2e-05 | 0.000272 | 0.00098 ± 4.6e-05 | – | – | – | – | – | – | – | –
B15 | 0.0102 ± 0.00022 | 0.00514 ± 0.00038 | 0.00555 ± 0.00034 | 0.00326 ± 5.1e-05 | 0.00111 ± 2.4e-05 | 0.00126 ± 4.3e-05 | 0.000559 ± 2.9e-05 | 0.00104 ± 2.1e-05 | – | – | – | – | – | – | – | –
B16 | 0.0132 ± 0.00014 | 0.00691 ± 0.00014 | 0.00448 ± 6.1e-05 | 0.00446 ± 0.00013 | 0.00151 ± 2.3e-05 | 0.00223 ± 4e-05 | 0.000891 ± 7.7e-05 | 0.00115 ± 2e-05 | – | – | – | – | – | – | – | –
B17 | 0.0155 ± 0.00047 | 0.0281 ± 0.00085 | 0.003819 ± 3.5e-05 | 0.00801 ± 0.00074 | 0.000623 ± 3.1e-05 | 0.00137 ± 1.3e-05 | 0.000513 ± 9.7e-06 | 0.00127 ± 2.5e-05 | – | – | – | – | – | – | – | –
B18 | 0.0103 ± 0.00015 | 0.00867 ± 0.00023 | 0.00203 ± 5.4e-05 | 0.00298 ± 7.3e-05 | 0.000321 ± 6.7e-06 | 0.000628 ± 6.7e-06 | 0.000423 ± 4.2e-05 | 0.000519 ± 5.6e-06 | – | – | – | – | – | – | – | –
B19 | 0.00937 ± 0.00014 | 0.00671 ± 0.00048 | 0.00197 ± 2.3e-05 | 0.00298 ± 0.00012 | 0.000227 ± 4.2e-06 | 0.000571 | 0.000181 | 0.000404 ± 4.4e-06 | – | – | – | – | – | – | – | –
B20 | 0.0106 ± 0.0005 | 0.018 ± 0.00086 | 0.00334 ± 4.8e-05 | 0.00638 ± 0.0014 | 0.000378 ± 1.4e-05 | 0.000913 ± 2.8e-05 | 0.000347 ± 7e-06 | 0.000634 | – | – | – | – | – | – | – | –
